An excerpt weighted towards active compounds, which were near 0.88% of everything screened.
APE1 inh-1 – inhibitors of human APE1 endonuclease | P27695 | actives 0.35% (n = 350,000) | Potency, µM (titrated, usually from 65.8 µM), for the others: at the top dose activity change, negative = inhibition, actives largely listed as inhibitors | AID 2517 | recombinant APE1, TAMRA/BHQ-2 abasic DNA cleavage fluorescence;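 also: plate controls were vehicle for no effect and reference inhibitor for full effect; nearly all actives have a fitted effect of over 55% in size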
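Enzyme (0.75 nM final) and test compound are incubated 15 min at room temperature before adding 50 nM quenched THF abasic-site duplex. Cleavage dequenches TAMRA, followed at 525/598 nm over three reads one minute apart.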
RECQ1 inh – inhibitors of human RECQ1 DNA helicase. RECQ1 DNA unwinding, red fluorescence kinetic read. P46063. actives 0.54% (n = 240,000). Potency, µM (highest dose often 57.3 µM), for inactives: top-dose activity, negative = inhibition, usual class: inhibitors;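 also: plate controls were vehicle for no effect and no enzyme for full effect; nearly all actives have a fitted effect of over 30% in size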
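50 nM RECQ1T1 preincubated 15 min with compound in Tris pH 8.0 buffer with MgCl2, DTT, Tween-20 and 2.5 ug/ml poly(dI-dC); started with 200 nM TAMRA/BHQ-2 forked duplex and 2 mM ATP. Unwinding read as fluorescence (525/598 nm), two reads 2 h apart.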
GCN5L2 inh – GCN5L2 (KAT2A) acetyltransferase inhibition; GCN5L2 HAT assay, ThioGlo1 CoA-SH fluorescence; Potency, µM (highest dose often 58.9 µM), inactives show top-dose activity change, negative = inhibition, most hits filed as inhibitors; actives 0.21% (n = 390,000); also: % is scaled to controls: 0 for no effect and ±100 for the full control effect
Target sequence (Q92830 whole entry, looked up): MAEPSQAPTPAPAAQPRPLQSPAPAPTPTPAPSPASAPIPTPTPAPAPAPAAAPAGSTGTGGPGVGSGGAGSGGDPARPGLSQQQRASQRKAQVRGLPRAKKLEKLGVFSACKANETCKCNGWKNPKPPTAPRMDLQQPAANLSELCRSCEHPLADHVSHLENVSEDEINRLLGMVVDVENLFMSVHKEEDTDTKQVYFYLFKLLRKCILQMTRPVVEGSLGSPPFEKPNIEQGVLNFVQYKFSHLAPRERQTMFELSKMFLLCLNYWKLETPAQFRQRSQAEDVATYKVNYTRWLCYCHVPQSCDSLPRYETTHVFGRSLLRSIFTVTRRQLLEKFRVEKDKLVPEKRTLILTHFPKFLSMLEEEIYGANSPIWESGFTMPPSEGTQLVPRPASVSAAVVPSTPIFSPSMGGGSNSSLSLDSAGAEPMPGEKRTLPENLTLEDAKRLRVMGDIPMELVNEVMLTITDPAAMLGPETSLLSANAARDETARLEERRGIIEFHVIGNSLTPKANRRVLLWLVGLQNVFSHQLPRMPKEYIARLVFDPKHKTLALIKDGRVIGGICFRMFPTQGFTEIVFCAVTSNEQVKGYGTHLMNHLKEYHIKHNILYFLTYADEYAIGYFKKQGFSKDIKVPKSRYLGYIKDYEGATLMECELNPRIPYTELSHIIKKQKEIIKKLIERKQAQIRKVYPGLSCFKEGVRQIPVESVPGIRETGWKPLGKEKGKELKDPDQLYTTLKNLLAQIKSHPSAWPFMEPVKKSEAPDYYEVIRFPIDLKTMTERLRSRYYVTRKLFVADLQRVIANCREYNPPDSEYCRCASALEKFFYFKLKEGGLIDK
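Fluorescence readout, Ex340nm/Em540nm: ThioGlo1 (50uM final) reacts with free CoA thiol released as 20nM GCN5L2 acetylates H3(1-25) peptide (75uM) using acetyl-CoA (70uM). Compound and enzyme sat 15 min beforehand; 20 min room-temperature reaction.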
WRN inhibitor – blocks human WRN helicase; Q14191; WRN helicase unwinding, fluorescent forked duplex, kinetic; Potency, µM (top dose mostly 114 µM), without a hit: at the highest dose activity change, negative = inhibition, usual class: inhibitors; actives 0.46% (n = 360,000); AID 651768; also: % is scaled to controls: 0 for no effect and ±100 for the full control effect; nearly all actives have a fitted effect of over 55% in size
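Primary qHTS, 1536-well format. 20 nM WRN + compound, 15 min RT; start with 100 nM forked fluorophore/quencher duplex, 2 mM ATP (final); kinetic read ex 525/em 598 nm.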
ERG Ets-DNA blk – ERG Ets/DNA interaction inhibition | actives 0.028% (n = 370,000) | P11308 | fluorescence polarization, His-ERG Ets domain / labelled DNA | Potency, µM (highest dose often 76.9 µM), inactives show top-dose FP activity, negative = inhibition, actives largely listed as inhibitors | AID 624246; active = well fitted inhibition curve with a large enough effect in the polarisation, with a control signal flat; inconclusive = small, poorly fitted or top-dose-only effect, or effect the other way, or a change in a side signal; inactive = no such curve, though single readings can be large or run the other way; the % refers to the polarisation;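 also: polarization taken with two DNA probes labelled with fluorescein and Texas red; % of control where 0% means no effect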
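His-tagged ERG Ets domain (1 uM in the protein solution; 300mM KCl, 50mM Tris-HCl, 1mM EDTA, 1mM DTT, pH 7.5) received compound, then a probe mix of 5 nM fluorescein-DNA and 100nM Texas-615-DNA. Fluorescence polarization was read for both dyes.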
BLM inh – blocks DNA unwinding by human BLM helicase; P54132; recombinant BLM DNA unwinding, fluorescence dequenching; Potency, µM (doses to about 56.1 µM), inactives show top-dose activity change, negative = inhibition, actives largely listed as inhibitors; actives 0.2% (n = 350,000);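 also: plate controls were vehicle for no effect and no enzyme for full effect; nearly all actives have a fitted effect of over 35% in size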
APE1 dye cs – DNA dye displacement counter-screen activity. shares compounds with APE1 inh-1. DNA fluorescent dye displacement counterscreen, fluorescence. Potency, µM (highest dose often 28.5 µM), for inactives: at the top dose activity change, negative = inhibition, actives largely listed as inhibitors. actives 7% (n = 480);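 also: loss of thiazole orange fluorescence as the dye is displaced from duplex DNA; 0% = ThO with dsDNA and no compound and -100% = ThO without dsDNA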
Endo IV inh – blocks E. coli endonuclease IV DNA cleavage; shares compounds with APE1 inh-1; E. coli Endo IV, fluorogenic AP-site DNA cleavage; actives 4% (n = 560); Potency, µM (highest dose often 27.1 µM), for the others: at the highest dose activity change, negative = inhibition, actives largely listed as inhibitors;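 also: plate controls were uninhibited enzyme wells for no effect and no enzyme buffer wells for full effect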
APE1 inh-2 – confirmation of inhibitors of human APE1 endonuclease; shares compounds with APE1 inh-1; purified APE1, fluorogenic abasic-site DNA cleavage; Potency, µM (doses to about 57.1 µM), for inactives: top-dose activity change, negative = inhibition, actives largely listed as inhibitors; actives 44% (n = 750); AID 2572; also: % is scaled to controls: 0 for no effect and ±100 for the full control effect; nearly all actives have a fitted effect of over 30% in size
APE1 FP – compounds that displace a DNA probe from human APE1; APE1 binding to TAMRA-labelled double-stranded DNA, fluorescence polarization displacement; actives 7% (n = 480); shares compounds with APE1 inh-1; AID 2573; Potency, µM (highest dose often 28.5 µM), for inactives: at the top dose activity, negative = inhibition, most hits filed as inhibitors; also: % is scaled to controls: 0 for no effect and ±100 for the full control effect
* hit, by the source's call; [ ] = dose if it differs, or a comment. Unless noted, calls follow the shape of the dose curve; as a rule, active = well fitted curve in the direction sought with a large enough effect; inconclusive = small, poorly fitted or top-dose-only effect, or another doubt; inactive = no such curve, though single readings can be large; an effect the other way counts as inactive or inconclusive. Potency is read from the fitted curve at half-maximal effect.

For Cc1c(N)cc(N)cc1C(=O)O the results were APE1 inh-1 20µM*, RECQ1 inh -1%, GCN5L2 inh -1%, WRN inhibitor -4%, ERG Ets-DNA blk -25%, BLM inh -5%, APE1 dye cs 1%, Endo IV inh 4%, APE1 inh-2 -7%[24.4 µM] and APE1 FP -5%.
Cc1ccc(NC(=O)CN2C(=O)S/C(=C\c3ccc(-c4cccc(C(=O)O)c4C)o3)C2=O)cc1 was read as APE1 inh-1 inconclusive, RECQ1 inh inconclusive, GCN5L2 inh 5%, BLM inh 1% and APE1 inh-2 40µM*.
COc1cc(O)cc2cc3c(c(O)c12)C(=O)CC(C)(O)O3 (centres undefined) was read as APE1 inh-1 inconclusive, RECQ1 inh -7%, GCN5L2 inh -27%, WRN inhibitor -7%[11.6 µM], ERG Ets-DNA blk 9%, BLM inh -18%, APE1 dye cs 19%, Endo IV inh 5%, APE1 inh-2 14µM* and APE1 FP inconclusive.
CC(C)NC[C@@H](O)COc1cccc2ccccc12 was read as APE1 inh-1 12%, RECQ1 inh 2%, GCN5L2 inh -2%, WRN inhibitor -5%, ERG Ets-DNA blk 17%, BLM inh 26%, Endo IV inh -5%[57.1 µM] and APE1 inh-2 -15%.
For COCCn1cnc2c1-c1ccc(OC)c(c1)OC/C=C\COc1cccc-2c1 the results were APE1 inh-1 1%, RECQ1 inh -7% and BLM inh 4%.
For Cc1ccc2c3c(cccc13)-c1ccccc1C2=O the results were APE1 inh-1 -9%, RECQ1 inh -9%, GCN5L2 inh -11%, WRN inhibitor -27%[57.1 µM], ERG Ets-DNA blk 9% and BLM inh 1%.
Screening O=C(O)c1ccc(COc2ccccc2/C=C2/NC(=O)N(c3cccc(Cl)c3)C2=O)cc1 returned APE1 inh-1 inconclusive, RECQ1 inh inconclusive, GCN5L2 inh inconclusive, WRN inhibitor inconclusive, ERG Ets-DNA blk -5%, BLM inh 20µM* and APE1 inh-2 16µM*.
Screening O=C(COc1ccc(F)cc1)Nc1cc(Cl)ccc1-n1cncn1 returned APE1 inh-1 12%, GCN5L2 inh -1%, WRN inhibitor -14% and ERG Ets-DNA blk 4%.
For CCc1nnc(NC(=O)CSc2nc3[nH]c(=O)cc(O)c3s2)s1 the results were APE1 inh-1 6%, GCN5L2 inh -1% and WRN inhibitor -25%.
Screening CCc1cccc(C)c1NC(=O)Cn1ccn(-c2cccc(OC)c2)c(=O)c1=O returned GCN5L2 inh 3%, ERG Ets-DNA blk 6% and BLM inh 0%.

Assay outcomes deposited in PubChem by National Center for Advancing Translational Sciences (NCATS).
